PrP UTR inh – inhibition of PrP 5' UTR reporter expression; cell-based PrP 5' UTR mRNA reporter, plate reader; inhibition, % (test concentration not listed); hit rate 0.35% among 340,000; AID 488862, 2010; in the data active = inhibition above about 52%
PriA SSB inh – inhibitors of Klebsiella pneumoniae PriA binding to SSB C-terminal tail, primary screen, biochemical, AlphaScreen; PriA–SSB C-terminal tail interaction (Klebsiella pneumoniae); AlphaScreen SSBct-PriA binding, biotinylated peptide; inhibition, % at 33 µM; hit rate 0.6% among 430,000; in the data active = inhibition mostly above about 37%, no sharp cut-off; inactive = mostly below about 20%
3CLpro inhibitor – SARS-CoV 3CLpro protease inhibitors, primary screen, biochemical, quenched FRET; AID 1706, 2009; hit rate 0.14% among 290,000; inhibition, % at 6 µM; recombinant SARS-CoV 3CLpro, quenched FRET peptide cleavage; Replicase polyprotein 1ab (Severe acute respiratory syndrome coronavirus), P0C6X7; in the data active = inhibition above about 12%
Vc quorum ag – inducers of Vibrio cholerae quorum light production without autoinducers, primary screen, BH1578 luxS cqsA deficient, single point; activation, % at 18.7 µM; V. cholerae BH1578 lux reporter, luminescence, 6 h; AID 588436, 2011; hit rate 0.16% among 350,000; in the data active = activation mostly above about 9.7%, no sharp cut-off; inconclusive = no clear call, values can overlap the other calls; inactive = mostly below about 3.7%
PfHsp40 yeast – rescue of yeast from PfHsp40 toxicity, primary screen, S. cerevisiae, ATP luminescence. S. cerevisiae expressing PfHsp40, growth rescue. growth rescue, % at 12.5 µM. hit rate 0.68% among 340,000. AID 504582, 2011; in the data active = growth rescue above about 28%, passing the limit was not always enough; inconclusive = no clear call, values can overlap the other calls;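 note: yeast W303a lacking pdr1 and pdr3 grown in galactose medium; growth measured after three days at 30 °C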
PrPC TRFRET – inhibitors of human cell surface prion protein PrPC, primary screen, cell-based, TR-FRET | Major prion protein (Homo sapiens), P04156 | hit rate 0.43% among 370,000 | TR-FRET read-out | inhibition, % at 13.8 µM; in the data active = inhibition above about 24%
A number is an active result; n = inactive; u = inconclusive; x = no result shown; ! = a repeat was not active. Most compounds without a hit are left out; they make up all but 1.6% or so of the library.

SMILES | PrP UTR inh | PriA SSB inh | 3CLpro inhibitor | Vc quorum ag | PfHsp40 yeast | PrPC TRFRET
N#Cc1nccnc1OC1CCN(C(=O)c2ccc(=O)[nH]n2)C1 (configuration not stated) | x | n | x | x | x | x
COc1ccc2cc(C3CC(c4ccco4)=NN3C(=O)c3ccccc3F)c(Cl)nc2c1 (configuration not stated) | x | n | x | x | x | x
CCOC(=O)Nc1ccc2c(c1)C(=NNC(N)=S)c1ccccc1-2 | n | n | x | n | n | n
O=C(Nc1nc(-c2ccccn2)cs1)c1ccc(=O)[nH]c1 | x | 95 | x | x | x | x
Nc1ccc(CC2=NCCN2)cc1 | n | n | x | x | 34.5 | n
O=C(NCc1ccc(F)cc1)N1CCN(c2nc3c(C(F)(F)F)cccc3s2)CC1 | x | n | x | x | x | x
CCSc1ccc(CC(=O)Nc2nccs2)cc1 | x | n | x | x | x | x
O=C(Nc1nc(-c2ccccn2)cs1)c1sccc1C1CC1 | x | 114 | x | x | x | x
COc1cccc(NC(=O)Cc2cccs2)c1 | n | n | n | n | n | n
COc1ccc(CC(=O)N(CCN2CCOCC2)c2nc3ccc(SC)cc3s2)cc1OC | x | 29.0 | x | x | x | x
CC1=NN(c2ccc(C(F)(F)F)cn2)C(=O)C1 | n | 44.8 | n | n | n | n
COc1cccc(-c2sc3ccccc3c2-c2ccc(OCCN(C)C)cc2)c1 | n | 40 | x | n | n | n
O=C(N1CCC(Oc2ncccc2Br)CC1)C1(c2ccccc2)CCOCC1 | x | n | x | x | x | x
CCOC(=O)c1c(-c2ccccc2)nc2ccc(C)cn12 | n | n | n | n | 206.6 | n
CSc1ccc(S(=O)(=O)NC2CCCCCC2)cc1 | n | n | n | n | 67.1 | n
Cn1nc(C2CCN(Cc3ccc(F)cc3)CC2)n(-c2ccccc2)c1=O | x | n | x | x | x | x
c1ccc(-c2csc3nnc(SCc4ccc5c(c4)OCCO5)n23)cc1 | n | 39.9! | n | n | n | n
COc1ccc(C)c2sc(N(CCCN(C)C)C(=O)c3ccc(S(=O)(=O)N4CCc5ccccc5C4)cc3)nc12 | n | 47! | x | n | n | n
On1ccccc1=S | n | n | x | n | 382 | 42
O=C(Nc1ccccc1-c1cn2ccsc2n1)c1ccc(Cn2ccnc2)cc1 | x | 39.0 | x | x | x | x
COCCCNC(=O)CSc1nc(-c2cc(OC)c(OC)c(OC)c2)[nH]c1-c1ccc(Cl)cc1 | x | n | x | x | x | x
O=c1cc(-c2c(O)c3ccccc3n(Cc3ccccc3)c2=O)[nH][nH]1 | n | n | n | n | 155.2 | n
Cc1cc(C(=O)CSc2ccc(F)cc2)cc(C)c1OC(=S)N(C)C | 68 | n | n | n | n | n
COc1ccc(NC(=O)CCCN2C(=O)CN(C)C2=O)c(OC)c1 | n | 56.9 | x | n | n | n
CC(=O)c1ccc2c(c1)C1C(Cl)C(Sc3ccccc3[N+](=O)[O-])CC1C(C(=O)O)N2 (configuration not stated) | n | 46.4 | n | n | n | n
SMILES | PrP UTR inh | PriA SSB inh | 3CLpro inhibitor | Vc quorum ag | PfHsp40 yeast | PrPC TRFRET
Cc1cc(C)c[n+](-c2[nH]c(=O)sc2C=NN=C([O-])c2cccnc2)c1 | x | n | x | x | x | x
CCCC(=O)NC(c1ccc(C(C)C)cc1)c1ccc2cccnc2c1O (configuration not stated) | n | n | n | n | n | n
O=[N+]([O-])c1cc(Cl)c2cccnc2c1O | n | 66.6 | n | n | 142.3 | n
OC(c1ccccc1)(c1ccccc1)c1ccncc1 | n | n | n | n | n | n
CC(=O)N(CCCN(C)C)c1nc2c(Cl)cccc2s1 | x | n | x | x | x | x
O=C(Nc1ccn(Cc2ccccc2)n1)c1ccc(F)cc1 | n | n | n | n | n | n
O=C(Nc1ncccc1O)c1cccc(S(=O)(=O)N2CCCc3ccccc32)c1 | n | n | x | n | 62 | n
O=C(N/N=C/c1ccc(O)c2ncccc12)c1cccc(Br)c1 | n | x | n | n | 104.9 | n
O=c1c(CO)cc(CO)cc(CO)c1O | n | n | n | n | 422.4 | n
CC(C)Oc1ccc(C=NNC(=O)c2nnn(-c3nonc3N)c2CN(C)c2ccccc2)cc1 | x | n | x | x | x | x
Cc1ccc(-c2nc3sc4c(c3c(=O)n2N)CC(C)(C)OC4)cc1 | n | n | n | 17 | n | n
O=C(C(N=Nc1cccc(C(F)(F)F)c1)=C(O)c1cccs1)C(F)(F)F | x | n | x | x | x | x
COc1ccc(Cl)cc1C(=O)N1CCC(N2CCc3sccc3C2)CC1 | x | n | x | x | x | x
CCOC(=O)c1c(C)[nH]c(N=Nc2cccc(OC)c2)c1C | n | n | n | n | 77 | n
Cc1ccc2c(c1)N(CC(=O)NCc1cccs1)C(=O)CO2 | n | n | n | n | n | n
COc1ccc(-c2cc3nc(-c4ccccc4)cc(N4CCC(O)CC4)n3n2)cc1 | n | n | n | n | n | n
CCCn1nc(C(=O)Nc2nc(-c3ccccn3)cs2)c2ccccc2c1=O | n | n | x | n | n | n
O=C(/C=C/c1ccccc1)NC(NC(=S)Nc1cccc(O)c1)C(Cl)(Cl)Cl (configuration not stated) | n | n | n | n | n | n
Cn1cccc1Cc1nnc(SCC(=O)Nc2ccc3c(c2)OCCO3)n1-c1ccc(Cl)cc1 | x | 80.1 | x | x | x | x
O=C(CSc1cccc2cccnc12)NC1CCS(=O)(=O)C1 (configuration not stated) | x | 37 | x | x | x | x
CO[C@@H](CNC(=O)Nc1cccc(C)c1)c1ccco1 | x | n | x | x | x | x
NC(=O)NC[C@@H]1CC[C@@H](Cc2ccc(-c3ccccc3)cc2)O1 | n | n | x | n | n | x
Cc1ccc(Nc2c(-c3ccc(N4CCOCC4)cc3)nc3ncccn23)cc1 | n | 97.0 | n | n | n | n
O=S(=O)(Cc1cccc(F)c1)N1CCN(c2ccc(-c3noc(C4CC4)n3)cn2)CC1 | x | n | x | x | x | x
COc1cc([N+](=O)[O-])cc(/C=N/NC(=O)c2cc(-c3ccccc3)nc3ccccc23)c1O | n | x | n | n | u | n
SMILES | PrP UTR inh | PriA SSB inh | 3CLpro inhibitor | Vc quorum ag | PfHsp40 yeast | PrPC TRFRET
c1ccc(CNc2nc3ccccc3n3cnnc23)nc1 | n | n | n | n | n | n
O=[N+]([O-])c1cc(F)c2cccnc2c1O | n | n | n | n | 73.5 | n
Cc1ccc(CSc2nnc(-c3ccccn3)n2N)cc1 | x | n | n | n | x | n
OCCN(Cc1cccnc1)Cc1ccccn1 | n | 42 | x | n | n | n
CCc1ccc(C(=O)Nc2nc(-c3ccccn3)cs2)cc1 | x | 85 | x | x | x | x
COc1ccccc1NC(=O)c1ccc(N2CC3CC(C2)c2cccc(=O)n2C3)c(NC(=O)c2ccccc2Cl)c1 (configuration not stated) | x | n | x | x | x | x
Cc1noc(C)c1CC(=O)NCC(O)(c1ccccc1)C1CC1 (configuration not stated) | x | n | x | x | x | x
O=C1CCCc2cc3c(cc21)CCCC3 | n | n | x | n | 33 | n
O=C(CCCNC(=O)c1ccc(Cl)cc1)OCc1cccc(Br)c1 | n | n | x | n | 277.2 | n
CSc1cccc(NC(=O)/C=C/c2cccc(Cl)c2)c1 | n | n | n | n | 245.2 | n
CN(C)c1ccc(N=Nc2ccccc2C(=O)OCC(=O)N2CCCC2)cc1 | n | 52.9 | n | n | n | n
